For eleven compounds, composite z-score, z-score and outcome results are on record in PubChem BioAssay.

SMILES strings stand for the structures. For some of these results: Results with a measured potency or affinity are listed apart. Inconclusive results are not listed. Calls of active or inactive are those of the source. Unless noted, how the calls were made is not given here.

In experiment [1] the test system is XIP peptide (Xip251-270) binding. In words: XIP fragment 251-270 binding compounds – biochemical, small-molecule microarray, fluorescence 635/667 nm, 0.1 µg/mL protein, primary screen (AID 1182). Particulars: fluorescent protein binding, 635 nm, higher = more signal, called active from +8 up or from −8 down.
The next experiment concerns XIP peptide (Xip251-270). The experiment in a line: compounds binding XIP fragment 251-270 – biochemical, small-molecule microarray, fluorescence 635/667 nm, 0.5 µg/mL protein, primary screen (AID 1183). As to conditions: fluorescence 635 nm, higher = more signal.
Experiment [2] in a line: blood-stage malaria parasite viability loss – strain 3D7, DAPI fluorescence, 100 nL, primary screen (AID 1184).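 Further: parasites grown inside human red blood cells in medium with human serum.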 Particulars: P. falciparum 3D7 growth, 3 d, higher = more signal.
The target of experiment [3] is Homeobox protein Hox-A13 (Mus musculus) (UniProt Q62424). In words: disruptors of Hoxa13 oligonucleotide interaction – biochemical, fluorescence polarization, labeled oligonucleotide, primary screen (AID 1185). As to conditions: Hoxa13:DNA binding, 15 min, higher = more signal, called active from +8 up or from −8 down.
Sequence of Homeobox protein Hox-A13 (Mus musculus) (Q62424 whole entry, looked up): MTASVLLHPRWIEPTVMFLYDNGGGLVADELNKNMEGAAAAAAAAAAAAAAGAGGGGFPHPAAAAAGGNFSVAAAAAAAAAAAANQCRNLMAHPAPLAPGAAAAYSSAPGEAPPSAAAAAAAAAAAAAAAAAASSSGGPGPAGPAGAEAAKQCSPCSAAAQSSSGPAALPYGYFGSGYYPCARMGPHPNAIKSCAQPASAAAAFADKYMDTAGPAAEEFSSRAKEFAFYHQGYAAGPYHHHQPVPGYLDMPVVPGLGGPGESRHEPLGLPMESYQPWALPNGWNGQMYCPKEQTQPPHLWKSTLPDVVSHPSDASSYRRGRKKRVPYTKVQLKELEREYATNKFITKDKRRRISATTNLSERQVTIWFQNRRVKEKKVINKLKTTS
Experiment [4] can be described thus: blockers of DNA damage checkpoint Chk1 activation – imaging, HeLa, hydroxyurea, phospho-Chk1 antibody, percent positive cells, primary screen (AID 1186). Particulars: hydroxyurea-induced phospho-Chk1 immunofluorescence imaging, higher = more signal.
A short description of experiment [5]: blockers of DNA damage checkpoint Chk1 activation – imaging, HeLa, hydroxyurea, phospho-Chk1 nuclear intensity, primary screen (AID 1187). As to conditions: hydroxyurea-induced phospho-Chk1 immunofluorescence imaging, higher = more signal.
The nature of experiment [6]: fungal growth arrest, C. neoformans – Alamar Blue, cherry-picks, dose response (AID 686998;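 active means falling signal with fitted half-maximal potency no higher than twice the top valid tested dose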). As to conditions: Cryptococcus neoformans growth, 24 h; series mostly up to 35 µM. In general terms: Alamar Blue is a resazurin reagent that responds to reducing activity.
The nature of experiment [7]: C. neoformans lysis by adenylate kinase leakage – AK release luminescence, cherry-picks, dose response (AID 687000;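 active means fitted dose curve reaches 40% lysis signal rise at or below the highest valid concentration tested for that sample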;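 further: luminescent detection of adenylate kinase leaking from lysed yeast; 0% = median neutral control signal and 100% = double that signal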). Particulars: 4 h, 100% = twice the neutral-control signal; series mostly up to 15 µM.
Experiment [8] in a line: viability loss in HepG2 hepatoma cells – cell-based, cherry-picks, set 2, cytotoxicity control, dose response (AID 687002;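 active means a dose-response fit showing signal loss, with half-maximal concentration no higher than twice the top tested dose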). As to conditions: ATP luminescence (CellTiter-Glo), 48 h; series mostly up to 26 µM. (In general: Cellular ATP, detected with luciferase, serves as a proxy for viable cell number.)
A short description of experiment [9]: viability loss in HeLa cells – cell-based, ATP luminescence, cherry-pick samples, cytotoxicity control, dose response (AID 687004;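 active means a fitted half-maximal concentration no higher than twice the top valid tested dose, with signal falling as cells die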;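 further: 0% = neutral control median and -100% = staurosporine 10 µM control median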). Particulars: ATP luminescence (CellTiter-Glo), 48 h; series mostly up to 26 µM.

Consider `[N-]=[N+]=NCc1ccccc1C[C@]1(C(N)=O)N=C(c2ccc(OCCCO)cc2)O[C@H]1c1ccccc1CN=[N+]=[N-]`, for which the composite z-score in experiment [1] was 1.04 (inactive); in the experiment with XIP peptide (Xip251-270), -0.285. Also, the z-score in experiment [2] was -2.29; in experiment [3], 1.67 (inactive); in experiment [4], -0.442 (inactive); in [5], -0.427 (inactive).

With `COCCOC(=O)N1C(=O)[C@@]2(c3cc(C#CC4=CCCCC4)ccc31)[C@H](C(=O)NC[C@H](O)c1ccccc1)[C@H]1C(=O)O[C@H](c3ccccc3)[C@H](c3ccccc3)N1[C@@H]2c1ccc(OCCO)cc1`, the composite z-score in experiment [1] was -0.361 (inactive); in the experiment on XIP peptide (Xip251-270), 0.612. Also, the z-score in experiment [2] is -1.73; in [3] it was 2.05 (inactive); in [4], 0.0381 (inactive); in [5], 0.231 (inactive).

Consider `N#Cc1ccc(NN2C(C(O)c3ccc(I)cc3)C=CC3C(=O)N(c4ccccc4)C(=O)C32)cc1` (stereo not given), for which the composite z-score was 0.816 (inactive) in experiment [1] and 0.464 with XIP peptide (Xip251-270). Further, the z-score in experiment [2] is 0.175; in experiment [3], -1.01 (inactive); in experiment [4], -0.308 (inactive); in experiment [5] it was 0.145 (inactive).

In the case of `O=C1O[C@@H](c2ccccc2)[C@@H](c2ccccc2)N2[C@@H](c3ccc(O)cc3)[C@]3(C(=O)Nc4ccccc43)[C@@H](C(=O)N3CCN(c4ncccn4)CC3)[C@H]12`, the composite z-score was 1.55 (inactive) in [1] and -0.278 in the experiment on XIP peptide (Xip251-270). Besides, the z-score was -1.46 in experiment [2], -2.96 (inactive) in experiment [3], -0.231 (inactive) in experiment [4] and -0.242 (inactive) in [5].

In the case of `COC(=O)[C@@]1(Cc2ccc(OC)cc2)[C@H]2c3cc(C(=O)N(C)C)n(CCc4ccc(OC)c(Br)c4)c3C[C@H]2CN1C(=O)c1ccccc1`, the results for the composite z-score (in [1]; in the experiment with XIP peptide (Xip251-270)) were 0.717 (inactive) and 0.351, respectively. For the same compound, the z-score in [2] is -1.28; in [3] it was -0.511 (inactive); in experiment [4], 1.02 (inactive); in experiment [5] it was 0.463 (inactive).

In the case of `O=C1C2C=CC(C(O)Cc3ccccc3)N(Nc3ccc([N+](=O)[O-])cc3)C2C(=O)N1c1ccccc1` (stereo not given), the results for the composite z-score (in experiment [1]; in the experiment on XIP peptide (Xip251-270)) were 2.76 (inactive) and -0.224, respectively. For the same compound, the z-score in experiment [2] is -0.463; in experiment [3], -5.69 (inactive); in experiment [4], 0.433 (inactive); in experiment [5], -0.541 (inactive).

Consider `Cc1ccc(S[C@]2(C(=O)O)CC(=O)N(Cc3cc(C(F)(F)F)cc(C(F)(F)F)c3)[C@@H]2c2ccc(CO)cc2I)cc1`, for which the figures for the composite z-score (in experiment [1]; in the experiment with XIP peptide (Xip251-270)) were -0.313 (inactive) and 0.761, respectively. Moreover, the z-score in experiment [2] is -0.48; in experiment [3], -2.32 (inactive); in [4], 0.407 (inactive); in [5] it was 1.08 (inactive).

Turning to `O=C(CS)NCCCCCCNC(=O)[C@@H]1C[C@@H]2C(=O)N[C@@H](Cc3ccccc3)C(=O)N2[C@@H]1c1ccc(O)cc1`, the figures for the composite z-score (in experiment [1]; in the experiment on XIP peptide (Xip251-270)) were 0.794 (inactive) and 0.811, respectively. Besides, the z-score in [2] is -1.02; in [3] it was -2.14 (inactive); in experiment [4] it was -0.0496 (inactive); in experiment [5] it was 0.23 (inactive).

For `NC(=O)NCC#Cc1ccc2c(c1)[C@]1(C(=O)N2)[C@H](C(N)=O)[C@H]2C(=O)O[C@H](c3ccccc3)[C@H](c3ccccc3)N2[C@@H]1c1ccccc1OCCO`, the composite z-score in experiment [1] is 0.212 (inactive); in the experiment with XIP peptide (Xip251-270) it was 0.473. In addition, the z-score in experiment [2] is 0.257; in experiment [3], -4.44 (inactive); in experiment [4], 0.113 (inactive); in [5], 0.158 (inactive). In addition, the outcome in experiment [6], in experiment [7], in experiment [8] and in [9] was inactive.

`CC(c1ccccc1)C(O)C1C=CC2C(=O)N(C)C(=O)C2N1N(c1ccccc1)c1ccccc1` (stereo not given): the values for the composite z-score (in experiment [1]; with XIP peptide (Xip251-270)) were 0.0311 (inactive) and -0.62, respectively. Besides, the z-score was -0.141 in experiment [2], -4.26 (inactive) in experiment [3], 0.75 (inactive) in experiment [4] and -0.173 (inactive) in experiment [5].

`CCCC[C@@H]1C[C@H]1[C@@H](NC(=O)c1ccccc1)c1ccccc1C(F)(F)F`: the results for the composite z-score (in experiment [1]; in the experiment on XIP peptide (Xip251-270)) were 0.715 (inactive) and 0.193, respectively. Moreover, the z-score in [2] is -1.19; in experiment [3], 2.99 (inactive); in experiment [4], 0.726 (inactive); in experiment [5] it was 0.542 (inactive).
